# About 1,700 (0.5%) of roughly 340,000 compounds were called active. The entries come from a sample that favours actives as a whole. Values without a mark were called inactive.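 How the source made its calls: active means compounds whose inhibition of the agonist-driven luminescence signal at 20 µM reaches about 50% (limit read from the data); inactive means the rest.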
# Biological target: C-C chemokine receptor type 6 (Homo sapiens) (UniProt P51684)
# Assay: CCR6 receptor antagonists, primary screen, cell-based, CHO-K1, luminescence, beta-arrestin, uHTS (AID 493098);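 further: cells stimulated with CCL20 at 14 nM final; plate controls were DMSO with CCL20 for no effect and DMSO without agonist for full effect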
# Conditions: CHO-K1 CCR6 PathHunter beta-arrestin, CCL20-stimulated, at 20 µM, active compounds read high
# Sequence of C-C chemokine receptor type 6 (Homo sapiens) (P51684 whole entry, looked up): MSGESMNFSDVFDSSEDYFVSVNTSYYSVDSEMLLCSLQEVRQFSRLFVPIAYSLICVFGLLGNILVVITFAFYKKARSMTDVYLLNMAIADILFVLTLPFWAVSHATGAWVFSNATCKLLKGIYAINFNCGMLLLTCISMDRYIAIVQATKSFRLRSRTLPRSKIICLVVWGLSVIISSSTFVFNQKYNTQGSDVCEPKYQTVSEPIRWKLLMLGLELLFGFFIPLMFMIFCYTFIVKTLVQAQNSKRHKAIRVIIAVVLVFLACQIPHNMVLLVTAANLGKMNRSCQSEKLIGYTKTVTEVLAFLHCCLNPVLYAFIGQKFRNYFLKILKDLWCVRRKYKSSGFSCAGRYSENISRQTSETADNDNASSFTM
row,Structure (SMILES),inhibition
1,O=c1onc(-c2cccs2)n1Cc1ccccc1,2.59%
2,N#Cc1cccc(OC(=O)c2ccc3c(=O)n4c(nc3c2)CCC4)c1,9.54%
3,CC(=O)NC(CC(=O)Nc1ccc(S(=O)(=O)N2CCOCC2)cc1)c1ccccc1 (stereo not drawn),4.97%
4,O=C1c2cccnc2C(Nc2ccc(S(=O)(=O)N3CCCCCC3)cc2)N1Cc1ccccc1 (stereo not drawn),5.72%
5,O=C(CCc1ccccc1)NNC(=O)COc1ccc(Cl)cc1,7.8%
6,CCc1ccc(N(C(=O)c2csnn2)C(C(=O)NC2CCCCC2)c2cccnc2)cc1 (stereo not drawn),18.2%
7,O=[N+]([O-])c1ccc(N=NNc2ccc([N+](=O)[O-])cc2)cc1,58.2% (active)
8,COc1ccc(N2CCN(CCNC(=O)c3nnc(Cc4c(F)cccc4Cl)o3)CC2)cc1,14.8%
9,CCOc1ccc(NC(=O)COC(=O)C2CCC(=O)N2)c([N+](=O)[O-])c1 (stereo not drawn),-15.3%
10,CC1(C)C=Cc2c(ccc3c2OC[C@@H](c2ccc(O)cc2O)C3)O1,-20.6%
11,O=C1c2ccccc2-c2ncnc3c(N4CCOCC4)cc(N4CCOCC4)c1c23,55.9% (active)
12,Cc1ccc(Cn2c(C)c3cnn(CC(=O)NCc4ccccn4)c(=O)c3c2C)cc1,-8.58%
13,COC(=O)c1ccc(NCc2cc(O)ccc2O)cc1,20.3%
14,Cc1ccc(Oc2ccc3c(c2)C(=O)N(c2cccc4cccnc24)C3=O)cc1,8.43%
15,Cc1cnc(C(=O)N2CCCC(C(=O)c3ccc(C(F)(F)F)cc3)C2)cn1 (stereo not drawn),15.2%
16,CC(=O)c1ccc(N=C2SCCCN2C(=O)C2CCCCC2)cc1,12.7%
17,COc1ccc(NC(=O)CC(NC(C)c2ccccc2)C(=O)O)cc1 (stereo not drawn),0.17%
18,Cc1ccccc1N1C(=O)C2ON(c3ccccc3)C(c3ccncc3)C2C1=O (stereo not drawn),-6.39%
19,CN(CC(=O)Nc1ccc(OC(F)F)cc1)S(=O)(=O)/C=C/c1ccccc1,59.9% (active)
20,CN(C)/C=N/c1cc(=O)n(C)c(=O)n1CC1CC1,-0.5%
21,Cc1cccc(NC(=O)CCN2CC(C)CC(C)C2)c1 (stereo not drawn),8.72%
22,Cc1cc2oc(=O)cc(CN(C)Cc3ccc(OC(F)F)cc3)c2cc1Cl,21.5%
23,Cc1cccc(N(C)C(=O)c2cc(S(=O)(=O)N3CCCCC3)c[nH]2)c1,-9.41%

row,Structure (SMILES),inhibition
1,O=C(c1ccc(Cl)cc1)N1N=C(c2ccccn2)CC1(O)C(F)(F)F (stereo not drawn),57.1% (active)
2,Cc1nnc(NC(=O)Cn2c(=O)sc3ccccc32)s1,-5.17%
3,Cc1ccc(C)c(NC(=O)c2ccc3nccnc3c2)c1,-3.74%
4,COc1cccc2sc(Nc3nc(C)c(C(C)=O)s3)nc12,52.1% (active)
5,CC(OC(=O)CN1C(=O)c2ccccc2C1=O)C(=O)c1ccccc1 (stereo not drawn),6.02%
6,OCCNc1nc(Nc2ccc(Cl)c(Cl)c2)nc2ccccc12,-13.9%
7,COc1ccc(CNc2nccs2)cc1,19.1%
8,COc1ccc(CS(=O)/C(Cl)=C(/Cl)C(=O)Nc2ccc(OC)nc2)cc1 (stereo not drawn),95.4% (active)
9,CCCOC(=O)c1c(NC(=O)c2cnn3c2NC(c2ccccc2)CC3C(F)(F)F)sc2c1CCCC2 (stereo not drawn),8.83%
10,Cc1cccc(C)c1N1CCN(S(=O)(=O)N2CCCCC2)CC1,18.8%
11,O=c1ccc2c(-c3ccccc3S(=O)(=O)O)c3ccc(O)c(O)c3oc-2c1O,64.6% (active)
12,O=[N+]([O-])c1ccc(C=NN=Cc2ccc([N+](=O)[O-])cc2)cc1,9.6%
13,COc1ccc(S(=O)(=O)NC(C)C(=O)Nc2cccc([N+](=O)[O-])c2)cc1 (stereo not drawn),7.92%
14,COC(=O)c1ccc([C@@H](O)[C@H](C)C(=O)CC(=O)OC(C)(C)C)cc1,0.65%
15,COC(=O)c1cccc(N(C(=O)CNC(=O)c2cccs2)C(C(=O)NCC2CCCO2)c2ccc(OC)c(OC)c2)c1 (stereo not drawn),-0.67%
16,CCn1c(=O)c2ccccc2n(CC(=O)N2CCCc3ccccc32)c1=O,9.45%
17,O=[N+]([O-])c1cc(Cl)cc(/C=N/NC(=S)Nc2cc(S(=O)(=O)N3CCOCC3)ccc2Cl)c1O,63.1% (active)
18,Cc1ccc2cccc(O)c2[n+]1[O-],54.9% (active)
19,S=C(NN=C1CCN(Cc2ccccc2)CC1)NC1CCCCC1,21.4%
20,CCc1c(C)nc2c(-c3ccccc3)c(C)nn2c1Nc1ccc(NC(C)=O)cc1,4.32%
21,CCOc1ccc(C(=O)NC(=S)Nc2ccc(N3CCOCC3)c(Cl)c2)cc1[N+](=O)[O-],53.9% (active)
22,CN(C)CCn1c2c(c(SCC(=O)NCc3ccccc3)nc1=O)CCC2,8.36%
23,COc1cc(CN2CC(C)CC(C)C2)cc([N+](=O)[O-])c1O (stereo not drawn),5.99%

row,Structure (SMILES),inhibition
1,O=C(Cc1ccccc1)N1N=C(c2ccncc2)CC1(O)C(F)(F)F (stereo not drawn),6.09%
2,CC(C)OC(=O)CN1C(=O)C(=O)c2ccccc21,108% (active)
3,O=C(Nc1ccccc1Cl)/C(Cl)=C(\Cl)S(=O)c1ccccc1 (stereo not drawn),95.1% (active)
4,COCC1CCCN(Cc2cn[nH]c2-c2cc3ccccc3o2)C1 (stereo not drawn),7.28%
5,Cc1nc2nc(SCC(=O)Nc3cccc(F)c3)[nH]c2cc1Br,-8.14%
6,O=C(CSc1cccc2cccnc12)N/N=C/c1cccnc1,61.7% (active)
7,NC(=O)NC(CC(=O)NNC(=O)c1ccccn1)c1ccc(Cl)cc1 (stereo not drawn),-16.2%
8,O=[N+]([O-])c1ccc(N(CCO)Cc2ccccc2)c([N+](=O)[O-])c1,12.9%
9,O=C(CCl)NNc1cccc(Cl)n1,60.7% (active)
10,Cc1ccc(Br)c(NS(=O)(=O)c2cccc(C(=O)N3CCNC(=O)C3)c2)c1,-11%
11,COc1cccc(CNC(=O)c2cccnc2Sc2ccc(Cl)cc2)c1,-12.9%
12,COc1ccc(C(=O)NC(=S)NNC(=O)c2c(-c3ccccc3)noc2C)cc1,32.9%
13,O=C(O)c1ccc(NN=CC2=C(N3CCOCC3)/C(=C/c3ccccc3)CC2)cc1,-7.52%
14,COc1ccc(CCC(=O)c2ccc(OC)cc2)cc1,11.9%
15,O=C1/C(=C\c2ccc([N+](=O)[O-])cc2)CS(=O)(=O)C/C1=C/c1ccc([N+](=O)[O-])cc1,102% (active)
16,Cc1ccc(S(=O)(=O)N2CCN(CC(=O)N/N=C/c3cc([N+](=O)[O-])ccc3Cl)CC2)cc1,-22.1%
17,COc1cc(CNc2ncn[nH]2)ccc1OCc1ccccc1C,-5.7%
18,NS(=O)(=O)c1ccc(NC(=S)NNC(=O)c2cccs2)cc1,31.7%
19,CCOC(=O)C1CCCN(C(=O)/C=C/c2ccc(OC)cc2)C1 (stereo not drawn),6.92%
20,O=C(COC(=O)CCc1c[nH]c(=O)[nH]1)Nc1ccccc1Cl,-11.7%
21,CC1(C)CC[C@]2(C(=O)O)CC[C@]3(C)C(=CCC4[C@@]5(C)CC[C@H](O)C(C)(C)C5[C@H](O)C[C@]43C)[C@@H]2C1 (stereo partly drawn),-0.24%
22,CCOc1ccc(C(=O)NC(=S)Nc2ccc(NC(=O)C(C)C)cc2)cc1[N+](=O)[O-],28.1%

# From PubChem BioAssay AID493098 (Sanford-Burnham Center for Chemical Genomics, 2011)
